Measured values from PubChem BioAssay (Tox21).
Inconclusive results are not listed. Active and inactive are the calls of the source. Unless noted, the call rests on the fitted dose curve; in most records, active means well fitted curve in the direction sought with a large enough effect in the repeat runs; inconclusive means weak or mixed curves; inactive means no such curve, though single readings can be large; an effect the other way counts as inactive or inconclusive.

How the values were obtained:
[1] = A CellTox Green Cytotoxicity Assay to monitor cytotoxicity in HepG2 cells - 24 hour (AID 1224878); further: nearly all actives have a fitted effect of over 45% in size
In short: (§1)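 HepG2 cells were seeded together with the CellTox Green dye at 600 cells/well, left 5 h at 37 C/5% CO2, then given compounds in DMSO. Fluorescence from dye bound to dead-cell DNA was read repeatedly over 40 h of treatment at 37 C.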

[2] = A CellTox Green Cytotoxicity Assay to monitor cytotoxicity in HepG2 cells - 40 hour (AID 1224879); further: nearly all actives have a fitted effect of over 40% in size
In short: as §1

[3] = qHTS RealTime-Glo MT Cell Viability Assay in HEK293 cells - 0 hour (AID 1224880); further: top concentration of the series differs between compounds; nearly all actives have a fitted effect of over 45% in size
In short: (§2)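 HEK293 cells mixed with RealTime-Glo reagents (NanoLuc plus cell-permeant prosubstrate) at 600 cells/well, preincubated 5 h at 37 C/5% CO2, then given 23 nL compound in DMSO. Nonlytic luminescence from viable cells was read at 0, 8, 16, 24, 32 and 40 h.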

[4] = A CellTox Green Cytotoxicity Assay to monitor cytotoxicity in HEK293 cells - 32 hour (AID 1224881); further: nearly all actives have a fitted effect of over 40% in size
In short: (§3)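 HEK293 cells premixed with CellTox Green dye were seeded at 600 cells/well and left 5 h at 37 C/5% CO2 before pin transfer of 23 nL compound in DMSO. Fluorescence from dye bound to dead-cell DNA was read during 40 h treatment.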

[5] = A CellTox Green Cytotoxicity Assay to monitor cytotoxicity in HepG2 cells - 0 hour (AID 1224882); further: nearly all actives have a fitted effect of over 35% in size
In short: as §1

[6] = A CellTox Green Cytotoxicity Assay to monitor cytotoxicity in HepG2 cells - 32 hour (AID 1224883); further: nearly all actives have a fitted effect of over 50% in size
In short: as §1

[7] = A CellTox Green Cytotoxicity Assay to monitor cytotoxicity in HEK293 cells - 8 hour (AID 1224884); further: nearly all actives have a fitted effect of over 35% in size
In short: as §3

[8] = qHTS RealTime-Glo MT Cell Viability Assay in HepG2 cells - 16 hour (AID 1224885); further: nearly all actives have a fitted effect of over 50% in size
In short: (§4)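 Viability was tracked continuously by NanoLuc luminescence from prosubstrate reduced by living HepG2 cells, at successive time points over 40 h of compound exposure. Cells with reagent were preincubated 5 h at 37 °C before compound addition.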

[9] = qHTS RealTime-Glo MT Cell Viability Assay in HEK293 cells - 8 hour (AID 1224887); further: top concentration of the series differs between compounds; nearly all actives have a fitted effect of over 50% in size
In short: as §2

[10] = A CellTox Green Cytotoxicity Assay to monitor cytotoxicity in HEK293 cells - 16 hour (AID 1224888); further: nearly all actives have a fitted effect of over 35% in size
In short: as §3

[11] = qHTS RealTime-Glo MT Cell Viability Assay in HepG2 cells - 0 hour (AID 1224889); further: nearly all actives have a fitted effect of over 50% in size
In short: as §4

[12] = A CellTox Green Cytotoxicity Assay to monitor cytotoxicity in HepG2 cells - 8 hour (AID 1224890); further: nearly all actives have a fitted effect of over 45% in size
In short: as §1

[13] = qHTS assay to identify small molecule antagonists of the estrogen receptor alpha (ER-alpha) signaling pathway using the BG1 cell line in the presence of 0.1 nM 17-beta-estradiol - cell viability counter screen (AID 1259241); further: nearly all actives have a fitted effect of over 40% in size
In short: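 VM7Luc4E2 cells (endogenous full-length ER-alpha, 4xERE-luciferase), cultured 5 days in charcoal-stripped serum, exposed to compounds with 0.1 nM 17beta-estradiol (final) for 22 hr at 37C. Viability read in same wells as live-cell protease fluorescence after 30 min.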

[14] = target: Androgen receptor (Homo sapiens) (UniProt P10275); experiment: qHTS assay to identify small molecule antagonists of the androgen receptor (AR) signaling pathway using the MDA cell line in the presence of 0.5 nM R1881 (AID 1259243); further: nearly all actives have a fitted effect of over 50% in size
Androgen receptor (Homo sapiens), sequence (P10275 whole entry, looked up): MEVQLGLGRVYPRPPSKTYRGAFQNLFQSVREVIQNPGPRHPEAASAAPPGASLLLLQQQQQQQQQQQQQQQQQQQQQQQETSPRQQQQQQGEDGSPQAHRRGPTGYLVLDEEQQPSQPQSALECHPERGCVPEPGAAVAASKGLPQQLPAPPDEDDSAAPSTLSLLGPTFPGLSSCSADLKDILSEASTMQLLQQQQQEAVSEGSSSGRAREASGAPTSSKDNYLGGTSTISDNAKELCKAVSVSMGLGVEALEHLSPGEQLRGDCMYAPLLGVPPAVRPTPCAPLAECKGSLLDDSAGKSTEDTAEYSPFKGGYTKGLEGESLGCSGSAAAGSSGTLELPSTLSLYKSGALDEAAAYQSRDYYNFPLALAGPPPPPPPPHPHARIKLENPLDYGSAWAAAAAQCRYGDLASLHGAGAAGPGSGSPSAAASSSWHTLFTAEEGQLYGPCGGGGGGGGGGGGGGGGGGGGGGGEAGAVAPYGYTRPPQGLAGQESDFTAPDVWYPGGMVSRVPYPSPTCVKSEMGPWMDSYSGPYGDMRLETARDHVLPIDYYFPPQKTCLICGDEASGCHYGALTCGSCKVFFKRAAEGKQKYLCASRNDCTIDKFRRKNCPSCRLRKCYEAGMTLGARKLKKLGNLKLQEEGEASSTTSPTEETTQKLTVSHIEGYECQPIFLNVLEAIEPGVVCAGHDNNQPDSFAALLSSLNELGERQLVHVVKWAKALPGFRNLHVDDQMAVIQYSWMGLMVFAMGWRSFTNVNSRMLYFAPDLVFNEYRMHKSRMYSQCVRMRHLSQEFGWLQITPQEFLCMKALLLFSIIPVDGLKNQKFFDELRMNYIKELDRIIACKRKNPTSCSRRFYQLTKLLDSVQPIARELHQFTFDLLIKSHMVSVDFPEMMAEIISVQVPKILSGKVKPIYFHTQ
In short: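 MDA-kb2 human breast carcinoma cells carrying an MMTV-luciferase reporter (AR- and GR-responsive) were plated, rested 5 hr at 37C, dosed with compounds, then stimulated with 0.5 nM R1881 (final) for 16 hr; luminescence was read after ONE-Glo.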

[15] = target: Estrogen receptor (Homo sapiens) (UniProt P03372); experiment: qHTS assay to identify small molecule antagonists of the estrogen receptor alpha (ER-alpha) signaling pathway using the BG1 cell line in the presence of 0.1 nM 17-beta-estradiol (AID 1259244); further: nearly all actives have a fitted effect of over 50% in size
Estrogen receptor (Homo sapiens), sequence (P03372 whole entry, looked up): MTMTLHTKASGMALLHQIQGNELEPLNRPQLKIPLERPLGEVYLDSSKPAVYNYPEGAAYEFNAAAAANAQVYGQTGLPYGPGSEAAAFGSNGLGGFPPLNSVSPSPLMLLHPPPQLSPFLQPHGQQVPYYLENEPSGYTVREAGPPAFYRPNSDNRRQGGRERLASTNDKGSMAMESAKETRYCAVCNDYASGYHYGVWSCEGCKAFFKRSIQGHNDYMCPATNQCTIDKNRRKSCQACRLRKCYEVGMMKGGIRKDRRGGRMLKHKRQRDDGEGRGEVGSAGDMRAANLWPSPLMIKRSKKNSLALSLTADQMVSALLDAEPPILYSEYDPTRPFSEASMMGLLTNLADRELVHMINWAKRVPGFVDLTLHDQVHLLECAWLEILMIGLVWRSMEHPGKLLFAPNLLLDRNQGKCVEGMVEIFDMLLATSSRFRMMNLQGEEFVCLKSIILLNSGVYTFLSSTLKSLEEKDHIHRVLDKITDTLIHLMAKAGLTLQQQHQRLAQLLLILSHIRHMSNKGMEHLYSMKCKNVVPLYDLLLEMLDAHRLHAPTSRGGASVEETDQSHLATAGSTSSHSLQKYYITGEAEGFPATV
In short: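 VM7Luc4E2 cells (endogenous full-length ER-alpha, stable 4xERE-luciferase) were grown 5 days in phenol red-free medium with charcoal-stripped FBS, then exposed 22 h at 37C to compounds plus 0.1 nM (final) 17beta-estradiol; ONE-Glo luminescence read-out.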

[16] = qHTS assay to identify small molecule HDAC inhibitors (AID 1259364); further: top concentration of the series differs between compounds; nearly all actives have a fitted effect of over 45% in size
In short: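 Wild-type HCT-116 cells were plated overnight, exposed to compounds for 2 h at 37 °C, then given HDAC-Glo class I/II luminogenic reagent for 30 min at room temperature before luminescence was read.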

[17] = qHTS assay to identify small molecule HDAC inhibitors - cell viability counter screen (AID 1259365)
In short: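 Wild-type HCT-116 cells, 1,500/well, cultured overnight, then compound-treated 2 h at 37 C. Viability measured as ATP luminescence with CellTiter-Glo after 30 min at room temperature.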

[18] = qHTS RealTime-Glo MT Cell Viability Assay in HEK293 cells - 24 hour (AID 1224886)
In short: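 Viability tracked continuously by luminescence as live cells reduce a prosubstrate for NanoLuc; HEK293 cells preincubated 5 h, compound-treated at 37 C, and read at 0, 8, 16, 24, 32 and 40 h.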

[19] = qHTS assay to identify small molecule antagonists of the androgen receptor (AR) signaling pathway using the MDA cell line in the presence of 0.5 nM R1881 - cell viability counter screen (AID 1259242); further: nearly all actives have a fitted effect of over 45% in size
In short: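 MDA-kb2 cells (human breast carcinoma, stably carrying MMTV-luciferase reporter) were exposed to compounds with 0.5 nM R1881 (final) for 16 hr at 37C, 0% CO2; viability then read as live-cell protease fluorescence (CellTiter-Fluor, 30 min) in the same wells.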

[20] = qHTS assay to identify small molecule phospholipidosis (PLD) inducers (AID 1259344; active means well fitted curve in the direction sought with a large enough effect; an effect the other way counts as inactive or inconclusive)
In short: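 HepG2 cells on collagen I, attached 4 h at 37 C, were co-treated with compound and LipidTOX Red dye for 24 h at 37 C, then fixed with paraformaldehyde plus Hoechst 33342 and imaged by high-content microscopy for phospholipid accumulation.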

Measured: Potency

Nc1cc(S(=O)(=O)O)ccc1O
not listed: [18] | [19] | [20]
inactive: all other assays above

CCCCOCCCC
not listed: [4] | [10] | [14] | [15] | [20]
inactive: all other assays above

CC(C)=CCC/C(C)=C\C#N
not listed: [13] | [14] | [18] | [20]
inactive: all other assays above

O=C1CC2(CCCC2)CC(=O)N1CCNCC1COc2ccccc2O1 (stereo not drawn)
not listed: [3] | [14] | [15]
inactive: all other assays above

CCCC(C)C(O)CC (stereo not drawn)
not listed: [7] | [14] | [15] | [17] | [20]
inactive: all other assays above

Clc1cc(Cl)c(Cl)c(Cl)c1Cl
not listed: [6] | [14] | [17] | [19] | [20]
inactive: all other assays above

CC(C)(C)C(=O)CCc1ccc(Cl)cc1
not listed: [1] | [14] | [16] | [17] | [20]
inactive: all other assays above

Cc1ccc(S(=O)(=O)NC(=O)NN2CC3CCCC3C2)cc1 (stereo not drawn)
not listed: [1] | [14]
inactive: all other assays above
